Source: PubChem (The Scripps Research Institute Molecular Screening Center)
The list is not random: actives were taken first. Their share in the collection is about 3.5%.
MITF inh: inhibitors of human MITF; inhibition, % at 2.6 µM; AlphaScreen MITF homodimerization, bead proximity signal; O75030; hit rate 0.91% among 650,000; in the data active = inhibition above about 50%
Target sequence (O75030 whole entry, looked up): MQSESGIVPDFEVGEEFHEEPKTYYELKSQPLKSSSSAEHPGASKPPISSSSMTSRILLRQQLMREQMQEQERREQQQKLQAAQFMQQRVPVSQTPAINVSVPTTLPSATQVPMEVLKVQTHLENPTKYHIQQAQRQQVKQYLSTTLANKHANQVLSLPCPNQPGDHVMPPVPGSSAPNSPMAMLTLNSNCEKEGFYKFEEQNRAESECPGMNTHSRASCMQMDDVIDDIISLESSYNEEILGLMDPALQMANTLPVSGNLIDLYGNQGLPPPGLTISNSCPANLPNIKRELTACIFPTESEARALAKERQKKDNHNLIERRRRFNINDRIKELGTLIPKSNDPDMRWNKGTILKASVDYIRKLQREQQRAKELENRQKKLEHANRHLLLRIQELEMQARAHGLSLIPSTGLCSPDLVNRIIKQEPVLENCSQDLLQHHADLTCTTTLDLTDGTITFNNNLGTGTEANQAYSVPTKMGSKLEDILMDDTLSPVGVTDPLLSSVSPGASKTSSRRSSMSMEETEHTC
TEAD-YAP inh: TEAD-YAP interaction inhibition | HEK-TIYL cells, TEAD-Gal4/YAP UAS-luciferase luminescence | inhibition, % at 9.12 µM | hit rate 1.4% among 640,000; in the data active = inhibition above about 32%
FBW7 act: human FBW7 E3 ligase activation, primary screen; normalized activity (activation), % at 26.1 µM; AID 1259310; Q969H0; hit rate 0.13% among 650,000; AlphaScreen FBW7–phospho-cyclin E peptide binding, activator screen; in the data active = normalized activity above about 1.9%;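 also: purified mutant Fbw7 with reduced substrate affinity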
GPR151 activ: human GPR151 activation; hit rate 1% among 650,000; PathHunter beta-arrestin GPR151 cells, luminescence; activation, % at 11.2 µM; in the data active = activation above about 4.9%
Each line names hits and unclear results; the compound was inactive in the other large screens.

CCN(CC)C(=O)c1c(NC(=O)c2ccco2)sc2c1CCC(C(C)(C)C)C2 (stereo not given)	none
CCOc1cccc(CN(CC)Cc2ccccc2)c1O	none
COc1ccc(C2C(C(=O)N3CCC(C(N)=O)CC3)c3ccccc3C(=O)N2C2CCCCC2)cc1 (stereo not given)	none
COc1cccc2sc(N3CCN(c4nc5ccccc5s4)CC3)nc12	none
COc1ccc(C(=O)/C(=C\c2ccc(OC)c(OC)c2)c2nc3ccccc3o2)cc1	TEAD-YAP inh 43
c1cc(-c2noc(C3CCNCC3)n2)ccn1	none
COc1cc(OCc2cccc(C(=O)O)c2)ccc1C=C1C(=O)NC(=S)NC1=O	TEAD-YAP inh 85.5
COc1ccc(CCNc2nc(C)nc3sc(C)c(C)c23)cc1OC	TEAD-YAP inh 37
O=C(Nc1cnc2cnc(-c3ccc(N4CCOCC4)cc3)cn12)C1CCOC1 (stereo not given)	FBW7 act 2.4
COc1cccc(-c2cncc(-c3cnc(OC)nc3OC)n2)c1	none
O=S(=O)(NCC1CCCO1)c1ccc(-c2ccc(S(=O)(=O)NCC3CCCO3)cc2)cc1 (stereo not given)	TEAD-YAP inh 51.8
O=C(/C=C/Nc1ccc(F)cc1F)c1cccs1	TEAD-YAP inh 73
COc1cccc(CN(CCN(C)C)C(=O)c2cnc3ccc(-c4cn[nH]c4)cn23)c1	TEAD-YAP inh 45
COc1ccc(Cl)cc1N1C(=O)[C@@H]2C[C@H]1CN2C1CCN(Cc2ccccc2)CC1	none
CCn1c(=O)n(-c2ccccc2)c(=O)c2c3c(sc21)CN(C(C)=O)CC3	none
CC(C)CCNC(=O)C1CCN(S(=O)(=O)c2cnc[nH]2)CC1	none
CC1CN(Cc2ccccc2[N+](=O)[O-])CC(C)O1 (stereo not given)	none
Nc1ccc(C(=O)Nc2ccc3nc(NC(=O)C4CCCCC4)sc3c2)cc1	TEAD-YAP inh 40
C=CCOc1ccc(C(=O)N2CCc3c(nc(N4CC(C)OC(C)C4)[nH]c3=O)C2)cc1 (stereo not given)	FBW7 act 7.4
CCS(=O)(=O)N1CCN(Cc2nc(-c3ccc(Cl)cc3)cs2)CC1	TEAD-YAP inh 33
NS(=O)(=O)c1ccc(Nc2nccc(=O)[nH]2)cc1	none
Cc1[nH]c(=O)[nH]c(=O)c1CSCC(=O)OCC(=O)c1ccccc1	none
O=C(Nc1ccc(-c2ccc([N+](=O)[O-])cc2)cc1)c1ccccc1O	TEAD-YAP inh 45.3
C=C(C)CNC(=O)c1ccc(C)nc1NCc1cccnc1	none
O=C(COC(=O)c1ccccn1)Nc1ccc(F)cc1	none
Cc1n[nH]c(=O)nc1N/N=C/c1ccc(O)cc1	none
Oc1c(CN2CCOCC2)cc(COCc2ccccc2)c2cccnc12	MITF inh 86, TEAD-YAP inh 74
Cc1ccccc1N1C(=O)c2ccc(Oc3ccc([N+](=O)[O-])cc3)cc2C1=O	none
COCCn1c(/C=C/c2ccccc2)nc2ccccc21	none
O=[N+]([O-])c1cc(O)c2ncccc2c1	MITF inh 102.7
CCOCCCNC(=O)c1ccc2c(c1)N=C(CC)c1ccccc1S2	TEAD-YAP inh 58.3
CCCC(=O)Nc1ccc(-c2nc3cccnc3s2)cc1	none
O=C(O)CCN(Cc1ccc(Cl)cc1)S(=O)(=O)c1ccc(Br)cc1	FBW7 act 2.1
CC(C)n1cnc2c(NCc3nc4ccccc4[nH]3)nc(Nc3nccc4ccccc34)nc21	TEAD-YAP inh 43
COc1cccc(-c2ccc(SCC(=O)N3CCCCC3)nn2)c1	none
CCOCC(=O)NCCNC(=O)C(NC(=O)C1CCC(C)CC1)C(C)C (stereo not given)	none
O=C(Cc1ccc(NC2=NC3CS(=O)(=O)CC3S2)cc1)NCc1ccccn1 (stereo not given)	none
COc1ccc(CCNc2ncnc3[nH]ncc23)cc1	none
COc1ccc(Cl)cc1NS(=O)(=O)c1ccc(OC)c(C)c1C	TEAD-YAP inh 42
COc1ccc(C=O)cc1OC(=O)c1ccc([N+](=O)[O-])cc1	none
Cc1ccc(NC(=O)c2ccc(Cl)cc2[N+](=O)[O-])nc1	TEAD-YAP inh 41
COc1cc(C(=O)Nc2onc3c2CCC3)cc(OC)c1OC	none
O=C1OC2(CCCCC2)OC(=O)C1=Cc1ccc([N+](=O)[O-])o1	MITF inh 66
Cc1cccc(C(=O)/C(C#N)=N/Nc2c(C)n(C)n(-c3ccccc3)c2=O)c1	TEAD-YAP inh 42
O=C(N/N=C/c1c(O)ccc2ccccc12)c1ccccc1O	TEAD-YAP inh 75
O=C(Nc1ccc(F)c([N+](=O)[O-])c1)c1ccccc1F	none
CCCn1ccc2c(OCC(=O)Nc3ccc(OC)c(OC)c3)cccc2c1=O	TEAD-YAP inh 38
CCN=C1S/C(=C\c2ccc(-c3cccc(C(=O)O)c3)o2)C(=O)N1CC	TEAD-YAP inh 34
O=C1C2C3CCC(O3)C2C(=O)N1c1ccc2nc3ccccc3cc2c1 (stereo not given)	TEAD-YAP inh 80
COc1cccc(/C=c2\sc3nc4ccccc4n3c2=O)c1	TEAD-YAP inh 45
Cc1ccc(C(=O)NCCn2cc(SCC(=O)NCC3CCCO3)c3ccccc32)cc1C (stereo not given)	TEAD-YAP inh 33
CCOC(=O)Oc1ccc2c(=O)c(-c3ccc(Cl)cc3)c(C(F)(F)F)oc2c1	none
CCN(CC)S(=O)(=O)c1ccc(N2CCN(c3ccccc3OC)CC2)c(N)c1	TEAD-YAP inh 33
CCOC(=O)c1sc2nccc(N(C)C)c2c1N	none
CCOc1ccc(CNC(=O)Cc2cn(C)c3ccccc23)cc1	none
COc1cc(Nc2cc(Nc3nccc4ccccc34)nc(N)n2)cc(OC)c1OC	TEAD-YAP inh 77
COc1ccc2ccccc2c1/C=C1/SC(=Nc2ccccc2)NC1=O	TEAD-YAP inh 44
COc1nonc1OCC(C)(C)Nc1ccc([N+](=O)[O-])cc1[N+](=O)[O-]	none
Cc1noc(C)c1CCC(=O)N1CCC(C(=O)Nc2cccc(-c3ccco3)c2)CC1	TEAD-YAP inh 34
Nc1nccc(-c2ccc3nc(C4COc5ccc(C(=O)NCCc6ccccn6)cc5C4)[nH]c3c2)n1 (stereo not given)	FBW7 act 9.0
c1ccc2c(Nc3nc(Nc4ccc(N5CCOCC5)cc4)c4ncn(-c5ccsc5)c4n3)nccc2c1	TEAD-YAP inh 73
O=C(Nc1cc(-c2cccs2)nn1CCO)C1CCC1	none
CNCC#CCOc1ccc(OC)cc1	none
CCOc1ccccc1NC(=O)CSc1nnc(-c2ccc(OC)cc2)n1-n1cccc1	TEAD-YAP inh 41
COC(=O)C(=O)Nc1nc2ccc(C(=O)c3ccccc3C(=O)OC(C)C)cc2[nH]1	TEAD-YAP inh 52
CC(C)NC(=O)CN1CCN(Cc2nc(-c3ccccn3)no2)CC1	none
COc1ccccc1N1CCN(C(=O)CSc2nc3ccccc3c(=O)n2Cc2ccco2)CC1	none
N#CCCN(C(=O)CCl)c1ccc(F)cc1	TEAD-YAP inh 82
O=C(N/N=C/c1c2ccccc2cc2ccccc12)C(=O)NC1CC1	TEAD-YAP inh 56.9
O=C1c2ccccc2C(=O)N1/N=C/c1cc(Cl)cc([N+](=O)[O-])c1O	none
Cc1nc(NCCCn2ccnc2)c2ccccc2n1	none
Nc1nnc(CC(=O)N/N=C\c2ccc(O)c(O)c2)s1	MITF inh 52
Cc1noc(C)c1CCC(=O)N1CCC(CCC(=O)N(C)Cc2ccccc2)CC1	none
O=C1NC(=O)N(Cc2ccco2)C(=O)/C1=C\c1ccc(-c2ccc(C(=O)O)cc2)o1	MITF inh 51.8
